Drawing on the antibiotic and cytotoxicity screens of Wong et al. (2023), this text covers growth inhibition call for 39 compounds.

About 500 (1.3%) of roughly 39,000 compounds were called active. The sample holds actives, similar compounds and a random draw of the others, so the mix is not that of the screen.

The assay relates to S. aureus RN4220. Put plainly: growth inhibition call (relative growth <= 0.2). The conditions noted are these: 50 µM.
On to `Cc1ccc(-c2cnc3c(c2)C(=O)N([C@H](C)CO)C[C@@H](C)[C@H](CN(C)C(=O)Cc2cccnc2)O3)cc1`, for which the growth inhibition call was “inactive”.
With `N#C/C(=C\c1ccc(C(F)(F)F)cc1)c1c[nH]c2ccccc12` the entry was “inactive”.
The result for `CC(C)NC(=N)NC(=N)Nc1ccc(Cl)cc1.Cl` reads “inactive”.
The result for `COc1ccc(S(=O)(=O)N(C)C[C@@H]2Oc3c(NC(=O)NC(C)C)cccc3C(=O)N([C@H](C)CO)C[C@H]2C)cc1` reads “inactive”; that for `C[C@H](N)C(=O)NCC(=O)N[C@H]1CSSC[C@@H](C(=O)O)NC(=O)[C@H](CO)NC(=O)[C@H]([C@@H](C)O)NC(=O)[C@H](Cc2ccccc2)NC(=O)[C@H]([C@@H](C)O)NC(=O)[C@H](CCCCN)NC(=O)[C@H](Cc2c[nH]c3ccccc23)NC(=O)[C@H](Cc2ccccc2)NC(=O)[C@H](Cc2ccccc2)NC(=O)[C@H](CC(N)=O)NC(=O)[C@H](CCCCN)NC1=O`, “inactive”.
As to `CCC(C)CCCCC(=O)NC(CCN)C(=O)NC(C(=O)NC(CCN)C(=O)NC1CCNC(=O)C(C(C)O)NC(=O)C(CCN)NC(=O)C(CCN)NC(=O)C(CC(C)C)NC(=O)C(Cc2ccccc2)NC(=O)C(CCN)NC1=O)C(C)O.O=S(=O)(O)O` (centres undefined), the growth inhibition call is “active”.
The result for `C[C@@H]1CN([C@@H](C)CO)C(=O)c2cc(NC(=O)NC3CCCCC3)ccc2O[C@@H](C)CCCCO[C@H]1CN(C)S(=O)(=O)c1ccc(F)cc1` reads “inactive”; that for `CCCC1CC(C(=O)NC(C(C)Cl)C2OC(SC)C(O)C(O)C2O)N(C)C1.Cl` (centres undefined), “active”; that for `O=C(O)[C@H]1/C(=C/CO)O[C@@H]2CC(=O)N21`, “inactive”.
With `CC(=O)N1[C@@H]2c3ccc(-c4ccccc4)c(=O)n3C[C@H]1[C@H](CO)[C@H]2C(=O)N1CCN(C)CC1` the entry was “inactive”; with `C[C@@H]1CN([C@H](C)CO)C(=O)c2cc(-c3ccncc3)cnc2O[C@H]1CN(C)C(=O)Nc1ccc2c(c1)OCO2`, “inactive”.
For the compound `O=C(O)CN(CCN(CC(=O)O)CC(=O)O)CC(=O)O`, the growth inhibition call is “inactive”.
`COCC#Cc1ccc2c(c1)O[C@H](CN(C)S(=O)(=O)c1ccc(C)cc1)[C@H](C)CN([C@@H](C)CO)S2(=O)=O`: the growth inhibition call is “inactive”.
The result for `COc1ccc2c3c([nH]c2c1)[C@@H](CO)N(Cc1ccc(cc1)Cl)C[C@]13CCN(CC1)Cc1ccccc1` reads “inactive”; that for `COc1ccc2c3c([nH]c2c1)[C@H](CO)N(Cc1ccc(cc1)Cl)C[C@]13CCN(CC1)Cc1ccccc1`, “inactive”; that for `CC[C@@H](C)CCCC(=O)N[C@@H](CCN)C(=O)N[C@H](C(=O)N[C@@H](CCN)C(=O)N[C@H]1CCNC(=O)[C@H]([C@@H](C)O)NC(=O)[C@H](CCN)NC(=O)[C@H](CCN)NC(=O)[C@H](CC(C)C)NC(=O)[C@@H](CC(C)C)NC(=O)[C@H](CCN)NC1=O)[C@@H](C)O`, “inactive”.
With `C[C@@H]1CN([C@H](C)CO)C(=O)c2c(c3ccccc3n2C)-c2ccccc2CO[C@@H]1CN(C)Cc1ccc(Cl)c(Cl)c1`, the growth inhibition call was “inactive”.
The result for `CCCNC(=O)N1C[C@H](O)COC[C@@H]2O[C@H](CC(=O)N3CCN(C)CC3)CC[C@H]21` reads “inactive”.
Turning to `C[C@@H]1CCCCO[C@H](CN(C)S(=O)(=O)c2cn(C)cn2)[C@H](C)CN([C@H](C)CO)C(=O)c2cc(NS(=O)(=O)c3ccccc3)ccc2O1`, the growth inhibition call was “inactive”.
On to `O=C(C[C@@H]1CC[C@H]2[C@@H](COC[C@@H](O)CN2C(=O)Nc2ccc(Cl)cc2)O1)NCCc1ccncc1`, for which the growth inhibition call is “inactive”.
For the compound `C[C@H]1CN([C@@H](C)CO)C(=O)c2cc(NC(=O)Cn3cnnn3)ccc2O[C@H]1CN(C)Cc1ccc(Cl)c(Cl)c1`, the growth inhibition call was “inactive”.
As to `Cc1c2c(nn1C)CSCc1cc(n(C)n1)CSc1cc(c3ccccc3c1)OCCCc1c(C(=O)O)n(C)c3c-2c(Cl)ccc13`, the growth inhibition call was “active”.
The result for `C[C@H](CO)N1C[C@H](C)[C@@H](CN(C)CC2CC2)OCCCC[C@H](C)Oc2ccc(NC(=O)CCCCCC(=O)Nc3ccccc3N)cc2C1=O` reads “inactive”.
With `COc1ccc(NC(=O)N(C)C[C@H]2OCCCC[C@@H](C)Oc3ccc(NS(=O)(=O)c4ccc(OC)cc4)cc3C(=O)N([C@@H](C)CO)C[C@@H]2C)cc1` the entry was “inactive”; with `OCc1c[nH]c2ccccc12`, “inactive”; with `COc1ccc(NC(=O)N(C)C[C@@H]2OCCCC[C@@H](C)Oc3ccc(NS(=O)(=O)c4ccccc4)cc3C(=O)N([C@@H](C)CO)C[C@@H]2C)cc1`, “inactive”.
Turning to `Nc1ncn(C[C@@H](O)CO)c2nc(Br)nc1-2`, the growth inhibition call was “inactive”.
The result for `COc1ccc(NC(=O)N(C)C[C@@H]2OCCCC[C@H](C)Oc3ccc(NC(=O)Nc4ccc5c(c4)OCO5)cc3C(=O)N([C@@H](C)CO)C[C@@H]2C)cc1` reads “inactive”; that for `Cc1cccnc1[C@@H](NC(=O)C1CCN(CCOc2ccc(Cl)cc2Cl)CC1)c1ccc(Cl)cc1`, “active”; that for `C[C@@H]1CCCCO[C@@H](CN(C)C(=O)c2ccncc2)[C@H](C)CN([C@H](C)CO)C(=O)c2cc(NC(=O)C3CCCCC3)ccc2O1`, “inactive”.
On to `O=C(C[C@H]1CC[C@H]2[C@@H](COC[C@@H](O)CN2C(=O)Nc2ccc(Cl)c(Cl)c2)O1)NCc1ccc(Cl)c(Cl)c1`, for which the growth inhibition call is “inactive”.
The result for `CC(C)c1onc(-c2c(Cl)cccc2Cl)c1COc1ccc(/C=C/c2cccc(C(=O)O)c2)c(Cl)c1` reads “active”; that for `COc1ccc(S(=O)(=O)N(C)C[C@@H]2OCc3cnnn3CCCC(=O)N([C@@H](C)CO)C[C@H]2C)cc1`, “inactive”; that for `Cc1ccc(S(=O)(=O)N(C)C[C@H]2Oc3c(NC(=O)C4CC4)cccc3C(=O)N([C@H](C)CO)C[C@@H]2C)cc1`, “inactive”.
The result for `C[C@@H]1CN([C@H](C)CO)C(=O)c2cccc(NC(=O)Nc3ccc(F)cc3)c2O[C@H]1CN(C)Cc1ccc(Oc2ccccc2)cc1` reads “inactive”.
As to `Cc1noc(C)c1S(=O)(=O)Nc1ccc2c(c1)C(=O)N([C@@H](C)CO)C[C@@H](C)[C@@H](CN(C)C(=O)NC(C)C)O2`, the growth inhibition call is “inactive”.
With `COc1ccc(OCCN2CCC(C(=O)N[C@@H](c3ccc(F)cc3)c3ccc4ccccc4n3)CC2)cc1` the entry was “inactive”.
The result for `C=CC1=C(C(=O)O)N2C(=O)[C@@H](NC(=O)/C(=N\OCC(=O)O)c3csc(N)n3)[C@H]2SC1` reads “active”; that for `COc1ccc(S(=O)(=O)N2C[C@@H](O)COC[C@H]3O[C@@H](CC(=O)N[C@H]4CCN(Cc5ccccc5)C4)CC[C@@H]32)cc1`, “inactive”.
